Measurements taken from PubChem BioAssay (EPA / NIEHS).
Inconclusive results are not listed. Calls of active or inactive are those of the source. The calls were made as follows, unless noted: active = hit-call score of the fitted dose curve at least 0.9, where 1 is the maximum; inactive = score below 0.9.

What was measured:
[1] = biological target: Myc proto-oncogene protein (Homo sapiens) (UniProt P01106); experiment: ATG_Myc_CIS: Attagene CIS-FACTORIAL HepG2 Assay for human Myelocytomatosis (Myc) Proto-Oncogene Transcription Factor (AID 2282990); conditions: HepG2, Attagene cis-reporter transcription factor activity; actives raise or lower the signal
Sequence of Myc proto-oncogene protein (Homo sapiens) (P01106 whole entry, looked up): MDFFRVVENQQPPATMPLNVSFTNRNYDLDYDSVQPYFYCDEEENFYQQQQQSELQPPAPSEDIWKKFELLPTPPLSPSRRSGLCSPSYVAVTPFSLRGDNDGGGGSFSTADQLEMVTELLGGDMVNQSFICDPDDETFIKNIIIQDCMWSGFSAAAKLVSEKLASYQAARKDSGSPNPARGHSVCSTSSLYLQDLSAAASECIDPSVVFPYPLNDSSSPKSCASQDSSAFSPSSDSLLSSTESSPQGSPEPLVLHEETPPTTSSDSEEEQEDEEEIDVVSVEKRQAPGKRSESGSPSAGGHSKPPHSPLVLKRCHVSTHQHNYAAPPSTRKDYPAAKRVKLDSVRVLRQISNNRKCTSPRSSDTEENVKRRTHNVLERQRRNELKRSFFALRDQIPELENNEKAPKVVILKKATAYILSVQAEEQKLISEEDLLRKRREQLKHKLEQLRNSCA
Procedure, shortened: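 HepG2 cells transiently transfected with multiple cis-promoter-driven reporter transcription units, so endogenous TF activity is read. After 24 h compound exposure, reporter mRNA was quantified by RT-PCR, 6-FAM labelling, HpaI digestion and capillary electrophoresis; bidirectional fit versus DMSO.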

[2] = ATG_NF_kB_CIS: Attagene CIS-FACTORIAL HepG2 Assay for human Nuclear Factor Kappa B (NF-kB) (AID 2282991); conditions: HepG2 Attagene cis-factorial NF-kB reporter mRNA; actives raise or lower the signal
Procedure, shortened: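 HepG2 cells transiently transfected with multiplexed cis-element reporter units measuring endogenous transcription factor activity; reporter mRNA read 24 h after dosing by RT-PCR, fluorescent labelling, HpaI digestion and capillary electrophoresis. Bidirectional fit against DMSO baseline.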

[3] = ATG_NRF2_ARE_CIS: Attagene CIS-FACTORIAL HepG2 Assay for human Nuclear Factor Erythroid 2 Related Factor 2 (NFR2) response to Antioxidant Response Elements (ARE) (AID 2282992); conditions: HepG2 Attagene ARE/NRF2 reporter, transcription factor activity; actives raise or lower the signal;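 as to AC50: reporter mRNA level measured by RT-PCR and capillary electrophoresis fluorescence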
Procedure, shortened: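 Transient MRTU transfection of HepG2; 24 h compound exposure; TriZol RNA, RT with oligo(dT), PCR, 6-FAM primer extension, HpaI cut, CE. Bidirectional fit vs DMSO.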

[4] = ATG_Oct_MLP_CIS: Attagene CIS-FACTORIAL HepG2 Assay for human Octamer-Binding Transcription Factor (Oct) (AID 2282993); conditions: HepG2 Attagene cis-factorial Oct reporter, mRNA; actives raise or lower the signal
Procedure, shortened: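 HepG2 cells transiently transfected with cis-promoter-driven multiplexed reporter transcription units, dosed for 24 h. Reporter mRNA quantified by RT-PCR, fluorescent labelling, HpaI digestion and capillary electrophoresis; bidirectional fits versus DMSO baseline.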

[5] = biological target: Cellular tumor antigen p53 (Homo sapiens) (UniProt P04637); experiment: ATG_p53_CIS: Attagene CIS-FACTORIAL HepG2 Assay for human p53 Transcription Factor (AID 2282994); conditions: HepG2 p53 cis-element reporter, Attagene mRNA; actives raise or lower the signal
Sequence of Cellular tumor antigen p53 (Homo sapiens) (P04637 whole entry, looked up): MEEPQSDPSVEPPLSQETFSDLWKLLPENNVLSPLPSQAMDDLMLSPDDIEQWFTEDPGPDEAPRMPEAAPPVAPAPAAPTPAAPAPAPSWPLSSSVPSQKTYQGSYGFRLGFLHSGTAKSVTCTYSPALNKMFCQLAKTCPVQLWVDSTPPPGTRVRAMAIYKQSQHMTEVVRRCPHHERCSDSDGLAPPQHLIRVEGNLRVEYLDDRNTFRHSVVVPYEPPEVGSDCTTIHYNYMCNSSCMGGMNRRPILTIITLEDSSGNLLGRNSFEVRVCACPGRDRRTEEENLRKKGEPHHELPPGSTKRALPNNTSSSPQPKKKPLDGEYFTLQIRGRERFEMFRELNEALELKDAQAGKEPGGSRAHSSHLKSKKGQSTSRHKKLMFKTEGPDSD
Procedure, shortened: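 HepG2, transient MRTU transfection (cis promoter elements, endogenous TFs); 24 h dosing; RNA isolation, RT-PCR, 6-FAM primer extension, HpaI digest, CE fluorescence; bidirectional fit vs DMSO.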

[6] = biological target: human Peroxisome Proliferator-activated Receptor alpha (PPARa), PPARA (gene 5465) (UniProt Q07869); experiment: ATG_PPARa_TRANS: Attagene TRANS-FACTORIAL HepG2 Assay for human Peroxisome Proliferator-activated Receptor alpha (PPARa) (AID 2283001; active = hit-call score of the fitted dose curve at least 0.9, where 1 is the maximum)
Sequence of human Peroxisome Proliferator-activated Receptor alpha (PPARa), PPARA (gene 5465) (Q07869 whole entry, looked up, the tested form may be a part): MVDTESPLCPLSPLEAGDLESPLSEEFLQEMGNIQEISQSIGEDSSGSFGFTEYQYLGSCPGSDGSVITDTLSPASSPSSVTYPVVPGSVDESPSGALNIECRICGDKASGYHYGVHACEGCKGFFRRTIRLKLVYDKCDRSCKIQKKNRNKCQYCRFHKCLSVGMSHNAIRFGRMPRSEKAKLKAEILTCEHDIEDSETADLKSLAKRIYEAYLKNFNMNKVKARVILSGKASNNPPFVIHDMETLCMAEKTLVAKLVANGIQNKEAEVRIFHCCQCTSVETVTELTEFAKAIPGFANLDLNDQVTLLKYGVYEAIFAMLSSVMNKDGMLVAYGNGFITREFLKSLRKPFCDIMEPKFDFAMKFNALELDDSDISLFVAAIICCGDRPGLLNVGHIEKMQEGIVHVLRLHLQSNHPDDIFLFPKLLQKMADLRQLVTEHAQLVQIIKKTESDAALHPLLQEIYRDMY
Procedure, shortened: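 Gain-of-signal endpoint: reporter mRNA induction relative to DMSO, detected by fluorescent RT-PCR and capillary electrophoresis. HepG2 cells transiently carried GAL4-UAS-driven reporter units plus NR-Gal4 fusion; exposure lasted 24 h.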

[7] = biological target: human Peroxisome Proliferator-activated Receptor delta (PPARd), PPARD (gene 5467) (UniProt Q03181); experiment: ATG_PPARd_TRANS: Attagene TRANS-FACTORIAL HepG2 Assay for human Peroxisome Proliferator-activated Receptor delta (PPARd) (AID 2283002; active = hit-call score of the fitted dose curve at least 0.9, where 1 is the maximum)
Sequence of human Peroxisome Proliferator-activated Receptor delta (PPARd), PPARD (gene 5467) (Q03181 whole entry, looked up, the tested form may be a part): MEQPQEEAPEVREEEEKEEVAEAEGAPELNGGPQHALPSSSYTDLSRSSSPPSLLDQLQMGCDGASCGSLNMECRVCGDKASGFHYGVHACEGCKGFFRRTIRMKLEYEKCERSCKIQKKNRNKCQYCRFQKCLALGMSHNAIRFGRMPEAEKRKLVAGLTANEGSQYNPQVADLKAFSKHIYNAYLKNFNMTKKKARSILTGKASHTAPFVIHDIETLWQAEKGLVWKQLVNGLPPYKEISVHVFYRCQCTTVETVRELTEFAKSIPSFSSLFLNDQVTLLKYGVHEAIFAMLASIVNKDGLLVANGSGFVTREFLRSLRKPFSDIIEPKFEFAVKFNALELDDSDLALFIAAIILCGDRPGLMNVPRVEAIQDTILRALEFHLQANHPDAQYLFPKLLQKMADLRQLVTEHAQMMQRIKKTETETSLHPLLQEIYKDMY
Procedure, shortened: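 HepG2 cells transiently transfected with multiplexed GAL4-UAS reporter units and exogenous chimeric NR-Gal4 proteins; 24 h compound exposure. Reporter mRNA measured by RT-PCR, 6-FAM labelling, HpaI digestion and capillary electrophoresis; gain of signal versus DMSO.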

[8] = biological target: Retinoic acid receptor alpha (Homo sapiens) (UniProt P10276); experiment: ATG_RARa_TRANS: Attagene TRANS-FACTORIAL HepG2 Assay for human Retinoic Acid Receptor alpha (RARa) (AID 2283005; active = hit-call score of the fitted dose curve at least 0.9, where 1 is the maximum)
Sequence of Retinoic acid receptor alpha (Homo sapiens) (P10276 whole entry, looked up, the tested form may be a part): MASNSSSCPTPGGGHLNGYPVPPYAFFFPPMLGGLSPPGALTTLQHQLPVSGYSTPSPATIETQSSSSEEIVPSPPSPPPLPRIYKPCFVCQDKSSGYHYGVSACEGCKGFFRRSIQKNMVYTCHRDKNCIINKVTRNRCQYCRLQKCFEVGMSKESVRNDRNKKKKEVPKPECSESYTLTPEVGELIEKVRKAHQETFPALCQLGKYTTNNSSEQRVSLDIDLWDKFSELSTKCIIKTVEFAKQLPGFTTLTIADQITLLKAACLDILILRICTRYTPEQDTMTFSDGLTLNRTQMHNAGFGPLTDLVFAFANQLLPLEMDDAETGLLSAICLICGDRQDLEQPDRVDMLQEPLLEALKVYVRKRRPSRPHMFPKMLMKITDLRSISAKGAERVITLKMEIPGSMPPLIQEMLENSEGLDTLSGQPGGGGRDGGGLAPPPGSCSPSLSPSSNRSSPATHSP
Procedure, shortened: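 HepG2 cells transiently transfected with multiple reporter units expressing chimeric RARα-GAL4 fusion, with GAL4-UAS-driven reporters. After 24 h compound exposure, reporter mRNA induction quantified by RT-PCR and capillary electrophoresis with fluorescent labeling; gain-of-signal fitted relative to DMSO control.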

[9] = biological target: Nuclear receptor subfamily 1 group I member 2 (Homo sapiens) (UniProt O75469); experiment: ATG_PXR_TRANS: Attagene TRANS-FACTORIAL HepG2 Assay for human Pregnane X Receptor (PXR) (AID 2283008; active = hit-call score of the fitted dose curve at least 0.9, where 1 is the maximum)
Sequence of Nuclear receptor subfamily 1 group I member 2 (Homo sapiens) (O75469 whole entry, looked up, the tested form may be a part): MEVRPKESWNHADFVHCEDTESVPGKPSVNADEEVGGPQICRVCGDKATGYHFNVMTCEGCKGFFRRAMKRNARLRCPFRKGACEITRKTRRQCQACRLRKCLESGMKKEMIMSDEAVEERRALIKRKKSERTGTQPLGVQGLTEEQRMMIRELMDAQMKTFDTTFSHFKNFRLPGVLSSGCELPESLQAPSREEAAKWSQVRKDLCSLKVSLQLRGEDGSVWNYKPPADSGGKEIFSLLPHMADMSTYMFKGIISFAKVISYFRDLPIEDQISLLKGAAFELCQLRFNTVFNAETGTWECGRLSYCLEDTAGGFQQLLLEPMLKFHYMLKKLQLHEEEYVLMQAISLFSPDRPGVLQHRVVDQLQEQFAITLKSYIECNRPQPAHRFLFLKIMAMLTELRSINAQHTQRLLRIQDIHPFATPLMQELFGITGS
Procedure, shortened: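 Read-out is fluorescence of labelled reporter cDNA fragments separated by capillary electrophoresis after RT-PCR and HpaI digestion. Source: HepG2 cells carrying PXR-GAL4/UAS reporter constructs, treated 24 h; activity fitted upward relative to DMSO.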

[10] = biological target: human Retinoic Acid Receptor gamma (RARg), RARG (gene 5916) (UniProt P13631); experiment: ATG_RARg_TRANS: Attagene TRANS-FACTORIAL HepG2 Assay for human Retinoic Acid Receptor gamma (RARg) (AID 2283009; active = hit-call score of the fitted dose curve at least 0.9, where 1 is the maximum)
Sequence of human Retinoic Acid Receptor gamma (RARg), RARG (gene 5916) (P13631 whole entry, looked up): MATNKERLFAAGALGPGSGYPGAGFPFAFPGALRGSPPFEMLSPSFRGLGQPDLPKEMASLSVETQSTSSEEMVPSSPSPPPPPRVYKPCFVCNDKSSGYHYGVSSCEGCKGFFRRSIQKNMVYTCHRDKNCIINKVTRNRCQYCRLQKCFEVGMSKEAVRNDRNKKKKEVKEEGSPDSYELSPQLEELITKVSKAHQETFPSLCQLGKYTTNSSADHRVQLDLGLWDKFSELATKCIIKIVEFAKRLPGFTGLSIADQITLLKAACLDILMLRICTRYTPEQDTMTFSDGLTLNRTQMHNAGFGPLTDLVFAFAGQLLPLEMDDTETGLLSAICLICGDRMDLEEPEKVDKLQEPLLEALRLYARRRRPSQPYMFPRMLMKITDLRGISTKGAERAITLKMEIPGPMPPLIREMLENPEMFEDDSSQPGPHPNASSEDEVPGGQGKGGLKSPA
Procedure, shortened: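 Transient transfection of HepG2 with multi-reporter constructs, then 24 h chemical treatment. Total RNA isolated, reverse-transcribed, PCR-amplified, fluorescently labelled and resolved by capillary electrophoresis; activity scored as mRNA induction versus DMSO.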

[11] = ATG_NFI_CIS: Attagene CIS-FACTORIAL HepG2 Assay for human Nuclear Factor I (NFI) (AID 2282989); conditions: HepG2 cis-regulatory reporter, NFI response element transcription; actives raise or lower the signal
Procedure, shortened: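 HepG2 cells transiently transfected with cis-element-driven multiplexed reporter transcription units, dosed for 24 h. Reporter mRNA quantified by RT-PCR, fluorescent labelling, HpaI digestion and capillary electrophoresis; bidirectional fit versus DMSO baseline.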

[12] = BSK_3C_TissueFactor: BioMAP Diversity Plus: 3C Assay for Tissue Factor Biomarker Activity (AID 2282997); conditions: BioMAP 3C HUVEC, tissue factor biomarker readout; actives raise or lower the signal
Procedure, shortened: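 Values derive from bidirectional curve fitting against DMSO of Tissue Factor ELISA signals, taken 24 h after dosing primary human umbilical vein endothelial cells.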

[13] = BSK_3C_uPAR: BioMAP Diversity Plus: 3C Assay for Urokinase-type plasminogen activator receptor (uPAR) Biomarker Activity (AID 2282998); conditions: BioMAP 3C HUVEC, uPAR biomarker ELISA; actives raise or lower the signal
Procedure, shortened: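 Human umbilical vein endothelial primary cells were exposed to test chemical for 24 h. Cell-surface uPAR was then quantified by ELISA, and responses were fitted bidirectionally against DMSO as negative control and baseline.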

[14] = BSK_3C_VCAM1: BioMAP Diversity Plus: 3C Assay for Vascular cell adhesion molecule 1 (VCAM1) Biomarker Activity (AID 2282999); conditions: BioMAP 3C HUVEC, VCAM1 ELISA, cytokine-stimulated; actives raise or lower the signal
Procedure, shortened: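 Human umbilical vein endothelial cells were dosed with compound for 24 h, after which cell-surface VCAM-1 was quantified by ELISA. Bidirectional curve fitting used DMSO as negative control and activity baseline.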

[15] = BSK_4H_Eotaxin3: BioMAP Diversity Plus: 4H Assay for Eotaxin 3 Biomarker Activity (AID 2283000); conditions: primary human endothelial cells (HUVEC); actives raise or lower the signal
Procedure, shortened: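 Endothelial primary cells (human umbilical vein) exposed to compound for 24 h. ELISA detection of Eotaxin-3.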

[16] = biological target: human Retinoic Acid Receptor beta (RARb), RARB (gene 5915) (UniProt P10826); experiment: ATG_RARb_TRANS: Attagene TRANS-FACTORIAL HepG2 Assay for human Retinoic Acid Receptor beta (AID 2283004; active = hit-call score of the fitted dose curve at least 0.9, where 1 is the maximum)
Sequence of human Retinoic Acid Receptor beta (RARb), RARB (gene 5915) (P10826 whole entry, looked up, the tested form may be a part): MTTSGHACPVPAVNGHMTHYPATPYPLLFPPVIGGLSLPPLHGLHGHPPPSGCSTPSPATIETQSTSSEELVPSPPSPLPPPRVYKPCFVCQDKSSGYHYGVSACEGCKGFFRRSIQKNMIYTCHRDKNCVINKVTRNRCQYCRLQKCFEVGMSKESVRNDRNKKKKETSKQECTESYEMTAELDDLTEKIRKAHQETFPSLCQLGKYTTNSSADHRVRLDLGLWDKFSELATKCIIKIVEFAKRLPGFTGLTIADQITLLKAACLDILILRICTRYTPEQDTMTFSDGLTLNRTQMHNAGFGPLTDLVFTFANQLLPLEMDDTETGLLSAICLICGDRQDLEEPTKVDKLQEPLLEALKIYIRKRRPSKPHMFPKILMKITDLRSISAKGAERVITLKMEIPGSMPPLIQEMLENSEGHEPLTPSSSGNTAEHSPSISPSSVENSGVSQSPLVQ
Procedure, shortened: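 HepG2, transient MRTU transfection, NR–Gal4 chimera, 24 h treatment; RT-PCR plus CE fluorescence detection of reporter mRNA; gain of signal vs DMSO.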

[17] = BSK_3C_Proliferation: Cell Proliferation Assessment in the BioMAP Diversity Plus: 3C Assay (AID 2283006); conditions: primary human endothelial cells (HUVEC);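 also: potency may reflect either rise or fall in cell number versus DMSO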
Procedure, shortened: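 Read-out is total protein by SRB absorbance at 560 nm, taken as a proxy for relative cell number. Primary human umbilical vein endothelium cultured below confluence was dosed for 48 h, TCA-fixed and SRB-stained; curves were fitted bidirectionally versus DMSO.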

[18] = biological target: Peroxisome proliferator-activated receptor gamma (Homo sapiens) (UniProt P37231); experiment: ATG_PPARg_TRANS: Attagene TRANS-FACTORIAL HepG2 Assay for human Peroxisome Proliferator-activated Receptor-gamma (PPARg) (AID 2283007; active = hit-call score of the fitted dose curve at least 0.9, where 1 is the maximum)
Sequence of Peroxisome proliferator-activated receptor gamma (Homo sapiens) (P37231 whole entry, looked up, the tested form may be a part): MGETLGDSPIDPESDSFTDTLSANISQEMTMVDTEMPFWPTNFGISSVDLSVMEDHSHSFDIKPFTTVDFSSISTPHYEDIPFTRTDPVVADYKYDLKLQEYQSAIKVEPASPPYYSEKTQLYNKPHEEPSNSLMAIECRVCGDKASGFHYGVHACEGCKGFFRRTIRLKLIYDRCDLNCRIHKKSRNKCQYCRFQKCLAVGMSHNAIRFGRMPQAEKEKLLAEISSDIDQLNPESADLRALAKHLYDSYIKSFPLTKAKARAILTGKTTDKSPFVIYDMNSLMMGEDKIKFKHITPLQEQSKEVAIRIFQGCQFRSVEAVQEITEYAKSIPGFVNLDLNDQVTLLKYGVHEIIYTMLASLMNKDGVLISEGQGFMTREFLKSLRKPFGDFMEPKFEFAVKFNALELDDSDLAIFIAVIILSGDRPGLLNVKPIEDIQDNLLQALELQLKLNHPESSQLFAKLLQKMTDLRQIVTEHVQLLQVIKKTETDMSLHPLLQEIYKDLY
Procedure, shortened: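 HepG2 cells transiently transfected with multiplexed GAL4-UAS reporter units and exogenous chimeric NR-Gal4 proteins; reporter mRNA quantified after 24 h compound exposure by RT-PCR, fluorescent labelling, HpaI digestion and capillary electrophoresis; gain-of-signal fitted versus DMSO baseline.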

Measured: AC50

Cc1c[nH]c(=O)[nH]c1=O
inactive: [1] | [2] | [3] | [4] | [5] | [6] | [7] | [8] | [9] | [10]

CCCCOCCOCCOC(C)=O
inactive: [11] | [1] | [2] | [3] | [4] | [5] | [7]

CCCCCCCCCCCC(C)=O
inactive: [11] | [1] | [4] | [6] | [16] | [8] | [9] | [10]
active: [3] 75.2 µM | [5] 147 µM | [12] 25.4 µM | [13] 34.5 µM | [14] 29.8 µM | [15] 30.1 µM | [17] 20 µM | [18] 51 µM

NC(=O)Nc1ccccc1
inactive: [11] | [2] | [3] | [4] | [5] | [6] | [16]

Nc1ccc(C(=O)OCCCOC(=O)c2ccc(N)cc2)cc1
inactive: [11] | [1] | [2] | [3] | [4] | [5] | [6]
active: [9] 19.6 µM
